# Calb FLC: affects C. albicans growth with fluconazole; C. albicans CaCi-2 (fluconazole-resistant clinical isolate) + fluconazole, Alamar Blue growth, 48 h; growth inhibition, % (no concentration beside the values); hit rate 0.57% among 300,000; AID 1979;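 active means growth inhibition above about 58% in most replicates, limit read from the data, passing the limit was not always enough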;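 further: all wells also contain fluconazole at 8 µg/ml as a sub-toxic cotreatment; 0% = median of DMSO wells and 100% = median of geldanamycin control wells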
# PfHsp90 set2: reduces growth (ATP signal) of yeast expressing P. falciparum Hsp90; S. cerevisiae expressing PfHsp90, BacTiter-Glo ATP, 48 h; yeast lacking PDR1 and PDR3 efflux regulators; inhibition, % at 9.4 µM; hit rate 0.32% among 310,000;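 active means every replicate shows inhibition above about 80%, whatever the replicate mean, limit read from the data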;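 further: 0% = DMSO neutral controls and 100% = 20 µM radicicol positive controls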
# CSC inhib: blocks cancer stem cells | hit rate 1.1% among 300,000 | inhibition, % at 7.5 µM | AID 2717 | cancer stem cell-like cells viability, luminescence; in the data active means inhibition above about 75%; tested in HMLE shEcad cells
# Beta cell apopt: beta cell apoptosis inhibition; AID 435005; INS-1E cytokine-induced death, ATP luminescence, 48 h; percent of positive-control rescue, neutral wells zero; protection from apoptosis, % (no concentration beside the values); hit rate 0.8% among 300,000;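 active means Every replicate reaches about 75%, or at least half do and their mean reaches it too, limit read from the data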;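 further: 0% = cytokine-treated negative control wells and 100% = positive control rescue; higher means more ATP so stronger rescue from cytokine killing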
# Shn3 3UTR inh: inhibitors of Schnurri-3 3'UTR reporter in osteoblasts; Clone20 osteoblast Shn3 3'UTR firefly luciferase, 24 h; inhibition, % at 12.5 µM; hit rate 0.52% among 360,000;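 active means mean inhibition of at least 75% with every replicate also reaching 75%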;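 further: 0% = median of neutral control wells and 100% = pilot-screen positive control compound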
# Numbers without * were called inactive; ? = inconclusive; · = not tested or not shown. Hits are enriched below; roughly 2.2% of the tested compounds scored in any of these assays.
SMILES,Calb FLC,PfHsp90 set2,CSC inhib,Beta cell apopt,Shn3 3UTR inh
CC(=O)NC(c1cccs1)c1cc(F)c2cccnc2c1O (configuration not stated),·,-13,51,91*,84
COc1cccc(-c2sc3ccc(OC)cc3c2-c2ccc(OCCN(C)C)cc2)c1,·,40,104*,3,-4
CCCCCCOC(=O)C[N+](C)(C)CCOC1CC2CCC1(C)C2(C)C (configuration not stated),103*,5,-6,123*,25
COc1ccc(O)c(/C=N/NC(=S)NCCc2ccccc2)c1,-4,-88,56,21,-6
O=C(N/N=C/c1cccc(O)c1)c1cc(-c2ccc3c(c2)OCO3)n[nH]1,18,1,76*,22,-7
O=C1/C(=C\c2ccc(Cl)cc2)CCC1CNc1ccc(Cl)cc1 (configuration not stated),·,147*,·,·,51
Cc1ccccc1-c1cnc(C(O)c2cc(Cl)cc(Cl)c2)[nH]1 (configuration not stated),·,·,·,·,-19
N=c1c2c(n(Cc3ccc(Cl)c(Cl)c3)c3c1CCC3)CCCC2,0,4,·,102*,79
O=C(NNC(=O)C1C2CCC(C2)C1C(=O)O)c1ccc(Br)o1 (configuration not stated),100*,·,7,1,·
CC(C)(C)[C@@H]1CCC(=O)N(CC[C@H](Sc2ccccc2)c2ccccc2)CC1,0,-2,104*,25,15
CC(C)(C)OC(=O)C(C)(C)Sc1nnc(N)s1,8,-7,-9,-14,-8
O=S(=O)(NCCOc1ccccc1F)c1cccc(Br)c1,·,·,2,-6,8
c1ccc(Oc2nc(-c3ccccn3)nc3ccccc23)cc1,10,·,3,47,-26
COC(=O)CS(=O)(=O)c1nnc([C@H](Cc2ccccc2)NC(=O)OC(C)(C)C)o1,13,-33,91*,35,96*
Nc1cc(C(F)(F)F)ccc1OCC1CCCO1 (configuration not stated),4,-5,-1,-4,-42
Cc1ccc(-c2nc(NC(=O)c3nn(C)cc3[N+](=O)[O-])sc2C)cc1,41,-5,·,116*,93*
CC(=NNC(=S)N1CC2CCC(CC2)C1)c1ccccn1,·,·,·,·,86*
O=[N+]([O-])c1ccc(/C=N/NC(=S)Nc2ccc(Cl)cc2Cl)s1,107*,-28,124*,25,4
O=C1c2cccc3cccc(c23)C(=O)N1CCN1CCN(CC(O)COc2ccc3ccccc3c2)CC1 (configuration not stated),20,19,104*,47,27
CCN(CC)C(=O)c1cc([N+](=O)[O-])cc2c1-c1ccc([N+](=O)[O-])cc1C2=C(C#N)C#N,12,-3,40,89*,·
COc1ccc(C(OCC(O)CNCCc2ccc(S(N)(=O)=O)cc2)c2ccc(OC)cc2)cc1 (configuration not stated),-8,-2,2,-1,9
COc1ccccc1NC(=O)Cn1cc(C(=O)c2ccco2)c2ccccc21,-2,·,-11,87*,76
O=C(NCCCN1CCOCC1)/C(=C/c1cccnc1)NC(=O)c1ccccc1,4,0,2,·,14
COc1ccc(C(=O)O/N=C/c2ccc(S(=O)(=O)c3ccc(Cl)cc3)nc2)cc1,-4,1,10,2,9
COc1ccccc1NS(=O)(=O)c1cc(NC(=O)c2ccc(Cl)nc2)ccc1Cl,23,·,18,7,87*
COc1ccc(-n2cccc2/C=C2\C(=N)N3N=C(c4ccco4)SC3=NC2=O)cc1,32,0,2,0,-15
CN(C)CCNC(=O)/C(=C/c1ccc(-c2ccc(Cl)cc2Cl)o1)NC(=O)c1ccccc1,?,-9,110*,99*,-17
O=C(Nc1nonc1NC(=O)c1cccs1)c1cccs1,85*,-35,7,0,79

# High-throughput results deposited in PubChem by Broad Institute.
